PostGolgi yeast = growth inhibition of a yeast mutant, post-Golgi transport screen. AID 739. post-Golgi transport phenotypic cell assay. hit rate 0.9% among 98,000. inhibition, % at 10 µM;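 also: yeast cells grown in 1536-well plates; yeast grown about 18 h at 30C before absorbance read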
Cav3 T inh = blocks human Cav3.2 T-type calcium channel | O95180 | Cav3.2-expressing cells, Fluo-4 calcium fluorescence FDSS; active compounds read low | B-score at 10 µM | hit rate 4% among 100,000 | AID 449739;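 active = single-dose well whose peak fluorescence ratio is a statistical outlier from its plate by either plate-standardised score or position-corrected B-score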
hDAT+cocaine = human DAT dopamine uptake with cocaine, either direction; Q01959; LLC-PK1 hDAT cells, [14C]-dopamine uptake with cocaine IC80; actives deviate in either direction; B-score at 10 µM; hit rate 1.3% among 110,000; AID 449768;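 active = Z score or B-score, a plate-position-corrected score, falls beyond the plate's 99.7% confidence bounds, in either direction; inactive = both scores lie inside the 99.7% bounds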
PostGolgi ctrl = growth of the yeast control strain, post-Golgi counter-screen; efflux-deficient yeast background strain, growth absorbance A615, 16 h; hit rate 5% among 98,000; inhibition, % at 10 µM
TNAP act DEA = human TNAP activation, intermediate phosphate acceptor | purified TNAP, CDP-star luminescence, 100 mM DEA, 30 min; active compounds read high; scale: 0 levamisole-inhibited, 1 vehicle-only enzyme | activation factor at 20 µM | 64,000 tested, under 10 active;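 active = activation factor of at least 2 at 20 µM, relative to controls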
Smad3 inh = inhibitors of human Smad3 transcription factor binding; P84022; TR-FRET Smad3/Dy647-FoxH1 peptide binding, europium anti-His; inhibition, % at 25 µM; hit rate 0.29% among 88,000; AID 630;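 active = compounds that reduce the energy-transfer binding signal between the protein and its labelled peptide by more than half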
A number is an active result; 0 = inactive; - = not tested or not shown; [ ] = another dose, or the depositor's remark. Shown are actives, neighbours in structure and some others; about 8.7% of the full set was active somewhere. Rule as the data show it, unless noted: active = inhibition above about 30%; inactive = the rest.

SMILES | PostGolgi yeast | Cav3 T inh | hDAT+cocaine | PostGolgi ctrl | TNAP act DEA | Smad3 inh
CCn1c(C(=O)NC(C)c2ccc3c(c2)OCCO3)cc2sccc21 (configuration not stated) | 0 | -5.1 | 0 | 0 | 0 | 0
NC(=O)c1c(NC(=O)CSc2nnc(-c3ccco3)n2-c2ccccc2)sc2c1CCC2 | 0 | 0 | 0 | 0 | 0 | 0
COc1cc(NS(=O)(=O)c2ccc(OC)c(C)c2C)c(OC)cc1Cl | 0 | -7.4 | 0 | 36 | 0 | 0
CC1CN(C(=O)Nc2ccc3snnc3c2)c2ccccc21 (configuration not stated) | 0 | 0 | 2.6 | 30 | 0 | 0
O=C(Nc1cccc(Cl)c1)N1CCN(c2ncccn2)CC1 | 0 | 0 | 0 | 0 | 0 | 0
S=C1N[C@H](c2ccccc2)N[C@H](c2ccccc2)S1 | - | - | - | - | - | 0
CC(NC(=O)C12CC3CC(CC(C3)C1)C2)c1ccc2c(c1)OCCO2 (configuration not stated) | 0 | 3.5 | 0 | 0 | - | 0
OC(CSc1ccccc1Cl)CN1CCN(c2ccc(F)cc2)CC1 (configuration not stated) | 0 | 0 | 0 | 31 | - | -
COc1ccc(-c2[nH]ncc2Oc2ccccc2OC)c(O)c1 | 0 | 0 | 0 | 0 | 0 | 0
Cc1cccc(-n2c(C)nc3c(cnn3-c3ccc(F)cc3)c2=O)c1 | 0 | 0 | 0 | 33 | 0 | 0
O=C(O)CSc1nnc(Cn2c(=O)sc3ccccc32)n1-c1cccc(Cl)c1 | 0 | 0 | 0 | 0 | 0 | 0
CCNc1nc(SCCOc2ccc(C)cc2)nc(N(C)C)n1 | 0 | 0 | 0 | 0 | 0 | 0
CC(=O)C1=C(C)NC(SCC(=O)c2ccc(Cl)cc2)=C(C#N)C1c1ccco1 (configuration not stated) | 0 | -4.5 | 0 | 0 | 0 | 0
CN(C)S(=O)(=O)N(Cc1ccc(Br)cc1)c1ccccc1 | 0 | 0 | 0 | 0 | 0 | 0
O=C(Nc1ccccc1C(F)(F)F)N1CCN(c2ccc3nnc(-c4ccc(F)cc4)n3n2)CC1 | 0 | 0 | 0 | 0 | 0 | -
CC(=NCc1ccco1)c1c(C)[nH]n(-c2nc3ccccc3s2)c1=O | 0 | 0 | 0 | 0 | 0 | 0
C#CCOCCOCCOCCNc1nc(N2CCN(C(=O)[C@H]([C@@H](C)CC)n3cc([C@@H](N)CO)nn3)CC2)nc(N2CCN(C(=O)[C@H]([C@@H](C)CC)n3cc([C@@H](N)Cc4ccc(O)cc4)nn3)CC2)n1 | - | 0 | 0 | - | - | -
COc1ccc(CSc2nc(C)cc(=O)[nH]2)cc1Br | 0 | 0 | 0 | 0 | 0 | 0
c1ccc(OCc2nn3c(-c4ccccn4)nnc3s2)cc1 | 0 | 0 | -9.4 | 0 | 0 | 0
Cc1ccc(O)c(-c2cc(-c3ccccc3C)[nH]n2)c1 | 0 | 0 | 0 | 86 | 0 | 0
CS(=O)(=O)c1nc(-c2ccco2)cc(C(F)(F)F)n1 | 0 | 0 | 0 | 47.8 | 0 | -
O=C(Cc1ccccc1)N1CCC(O)(c2cccnc2)CC1 | 0 | 0 | 0 | 0 | - | 0
Cc1nnc(N2C(=O)C(O)=C(C(=O)c3ccco3)C2c2ccc(C(C)(C)C)cc2)s1 (configuration not stated) | - | -3.7 | 0 | - | - | 0
CC(C)(C)c1ccc(OC(=O)Nc2ccc(O)c(C(=O)O)c2)cc1 | - | - | - | - | - | 65
Cc1nn(C(=O)c2cccnc2)c(C)c1C | 0 | 0 | 0 | 0 | 0 | 0
SMILES | PostGolgi yeast | Cav3 T inh | hDAT+cocaine | PostGolgi ctrl | TNAP act DEA | Smad3 inh
O=C(NCc1ccncc1)C1CCCCC1 | 0 | 0 | -8 | 0 | - | 0
Nc1nc(CN2CCN(c3cccc(Cl)c3)CC2)nc(N2CCCc3ccccc32)n1 | 0 | 0 | 0 | 42 | 0 | 0
CCCCN(CC)CCCNC(=O)c1cc2cc3ccc(OC)cc3nc2o1 | 0 | 0 | 0 | 46 | 0 | 0
O=C1C2C3C=CC(C3)C2C(=O)N1c1ncn[nH]1 (configuration not stated) | 0 | 0 | 0 | 35.2 | 0 | 0
COC(=O)c1[nH]c2cccc(OC)c2c1NC(=O)CN1CC2(C)CC1CC(C)(C)C2 (configuration not stated) | 0 | 0 | 0 | 0 | 0 | 66.5[fluorescence artefact?]
Nc1cccnc1Sc1cc(Cl)cc(Cl)c1 | 0 | 0 | 0 | 0 | - | -
Cc1ccccc1N(CC(=O)N/N=C/c1ccccc1Cl)C(=O)c1ccccc1 | 0 | 0 | 0 | 0 | - | -
O=C(C1=C[C@H](c2coc3ccccc3c2=O)C[C@H](OCCCCO)O1)N1CCN(Cc2ccccc2)CC1 | - | 0 | 0 | - | - | -
CCCCNc1nc2c(c(=O)n(C)c(=O)n2C)n1CCC | - | 0 | 0 | - | 0 | -
Cc1cc(C(=O)N/N=C/c2cccc([N+](=O)[O-])c2)c(C)o1 | 0 | 0 | 0 | 0 | - | -
c1ccc(CC2=NCCN2)cc1 | 0 | 0 | 0 | 0 | - | 0
